In PubChem BioAssay (EPA / NIEHS) one finds outcome and AC50 data, which are given here for five compounds.

Results filed as inconclusive are left out. The source made the active and inactive calls. The calls were made as follows, unless noted: active = hit-call score of the fitted dose curve at least 0.9, where 1 is the maximum; inconclusive = response in the unintended direction; inactive = score below 0.9.

A short description of test [1]: ATG_TAL_CIS: Attagene CIS-FACTORIAL HepG2 Assay for human TAL Basal Promoter (AID 2282966; active = hit-call score of the fitted dose curve at least 0.9, where 1 is the maximum; inactive = score below 0.9;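 also: background control endpoint measuring basal TAL promoter reporter mRNA not a specific factor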). As to conditions: HepG2 Attagene cis-factorial TAL promoter reporter; actives raise or lower the signal. The method, boiled down: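 Steps: transfect HepG2 with multiple reporter transcription units; dose 24 h; isolate RNA, reverse-transcribe, PCR-amplify, label with 6-FAM, digest with HpaI; resolve by capillary electrophoresis. Bidirectional fitting against DMSO baseline.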

Test [2] in a line: ATG_TGFb_CIS: Attagene CIS-FACTORIAL HepG2 Assay for human Transforming Growth Factor (TGF) (AID 2282967; active = hit-call score of the fitted dose curve at least 0.9, where 1 is the maximum; inactive = score below 0.9). The conditions noted are these: HepG2 Attagene CIS TGFb reporter, mRNA transcription; actives raise or lower the signal. The method, boiled down:
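Transient MRTU transfection of HepG2 (FuGene 6). Dose 24 h. TriZol RNA, oligo(dT) RT, PCR, 6-FAM primer extension, HpaI cut, CE. Bidirectional fit, DMSO = baseline.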

Test [3] has as its target Estrogen receptor (Homo sapiens) (UniProt P03372). Description: ATG_ERa_TRANS: Attagene TRANS-FACTORIAL HepG2 Assay for human Estrogen Receptor alpha (ERa) (AID 2282970). As to conditions: HepG2 Attagene TRANS ERa GAL4 reporter, mRNA. The procedure, abridged:
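Multiplexed cell-based reporter format in HepG2: chimeric ERa-Gal4 protein drives GAL4-UAS reporter transcription. Fluorescent reporter mRNA quantified by capillary electrophoresis 24 hours after dosing; endpoint fitted as signal gain against DMSO.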

Test [4] has as its target X-box-binding protein 1 (Homo sapiens) (UniProt P17861). Description: ATG_Xbp1_CIS: Attagene CIS-FACTORIAL HepG2 Assay for human X-box Binding Protein 1 (XBP1) (AID 2282972; active = hit-call score of the fitted dose curve at least 0.9, where 1 is the maximum; inactive = score below 0.9). As to conditions: HepG2 XBP1 cis-element reporter, Attagene multiplex; actives raise or lower the signal. The procedure, abridged:
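Fluorescence-labelled cDNA fragments from reporter transcripts, separated by capillary electrophoresis, give the signal. Source: HepG2 cells transfected with promoter-driven reporter units, harvested 24 h post-dose. DMSO served as reference for bidirectional curve fitting.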

The target in test [5] is Oxysterols receptor LXR-alpha (Homo sapiens) (UniProt Q13133). Description: ATG_LXRa_TRANS: Attagene TRANS-FACTORIAL HepG2 Assay for human Liver X Receptor alpha (LXRa) (AID 2282980). As to conditions: HepG2 Attagene TRANS reporter, LXRa transactivation. The method, boiled down: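 In this multiplexed TRANS system, compounds act on HepG2 cells carrying GAL4-UAS reporter units and a receptor-GAL4 fusion for 24 h. Induced reporter RNA is amplified, fluorescently labelled and sized by capillary electrophoresis, with DMSO as baseline.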
Sequence of Oxysterols receptor LXR-alpha (Homo sapiens) (Q13133 whole entry, looked up, the tested form may be a part): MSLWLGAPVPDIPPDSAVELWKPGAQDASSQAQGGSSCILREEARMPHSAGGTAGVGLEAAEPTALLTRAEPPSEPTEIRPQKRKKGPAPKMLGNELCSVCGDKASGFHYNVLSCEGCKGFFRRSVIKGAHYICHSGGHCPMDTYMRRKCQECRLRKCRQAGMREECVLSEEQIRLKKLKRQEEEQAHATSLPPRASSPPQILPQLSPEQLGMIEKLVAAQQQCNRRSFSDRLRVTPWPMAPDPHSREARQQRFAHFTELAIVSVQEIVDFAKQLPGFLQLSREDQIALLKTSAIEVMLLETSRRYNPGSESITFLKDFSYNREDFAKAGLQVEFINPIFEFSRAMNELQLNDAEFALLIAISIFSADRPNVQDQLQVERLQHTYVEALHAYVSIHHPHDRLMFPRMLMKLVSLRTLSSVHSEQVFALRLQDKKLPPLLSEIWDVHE

Test [6] deals with Oxysterols receptor LXR-beta (Homo sapiens) (UniProt P55055). Description: ATG_LXRb_TRANS: Attagene TRANS-FACTORIAL HepG2 Assay for human Liver X Receptor beta (LXRb) (AID 2282981). The conditions noted are these: HepG2 Attagene TRANS GAL4-LXRb reporter, mRNA. The method, boiled down:
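HepG2 cells transiently transfected with multiple reporter transcription units carrying chimeric NR-Gal4 proteins acting on GAL4-UAS reporters; compound exposure 24 h. Reporter mRNA quantified by RT-PCR, 6-FAM labelling, HpaI digestion and capillary electrophoresis; gain of signal versus DMSO.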

In test [7] the target is Hepatocyte nuclear factor 4-alpha (Homo sapiens) (UniProt P41235). Description: ATG_HNF4a_TRANS: Attagene TRANS-FACTORIAL HepG2 Assay for human Hepatocyte Nuclear Factor 4 alpha (HNF4a) (AID 2282982). The conditions noted are these: HepG2 HNF4a transactivation reporter, mRNA readout. The method, boiled down:
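HepG2 cells transiently transfected with multiplexed GAL4-UAS reporter units responsive to chimeric NR-GAL4 proteins; compound exposure 24 h. Reporter mRNA quantified by RT-PCR, 6-FAM labelling, HpaI digestion and capillary electrophoresis; gain of signal versus DMSO baseline.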

Test [8] is described as follows: ATG_M_06_TRANS: Attagene TRANS-FACTORIAL HepG2 Assay for M06 Transcription Factor (Internal Marker) (AID 2282983).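 Also: reporter transcript level by RT-PCR then capillary electrophoresis fluorescence.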 The conditions noted are these: HepG2 Attagene TRANS M06 internal marker reporter. The method, boiled down:
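Internal-marker background readout from a multiplexed TRANS reporter system in HepG2; 24 h dosing; mRNA induction quantified by RT-PCR plus capillary electrophoresis fluorescence; DMSO as negative control and baseline.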

The nature of test [9]: ATG_M_32_TRANS: Attagene TRANS-FACTORIAL HepG2 Assay for M32 Transcription Factor (Internal Marker) (AID 2282984).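 Also: transcript level of a background control reporter unit measured by RT-PCR and capillary electrophoresis.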 As to conditions: HepG2 Attagene TRANS M32 internal marker reporter. The procedure, abridged: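 HepG2 cells transiently transfected with multiple GAL4-UAS reporter transcription units, dosed for 24 hours; reporter mRNA quantified by RT-PCR, 6-FAM primer extension, HpaI digestion and capillary electrophoresis. Gain-of-signal fitted versus DMSO baseline; internal background-control marker.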

In test [10] the target is Transcriptional activator Myb (Homo sapiens) (UniProt P10242). Briefly: ATG_Myb_CIS: Attagene CIS-FACTORIAL HepG2 Assay for human Myeloblastosis (Myb) Proto-Oncogene Transcription Factor (AID 2282986; active = hit-call score of the fitted dose curve at least 0.9, where 1 is the maximum; inactive = score below 0.9). The conditions noted are these: HepG2 Attagene CIS-FACTORIAL Myb reporter transcription; actives raise or lower the signal. The method, boiled down: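 In this HepG2 transient-transfection format, cis-regulated reporter mRNA is quantified 24 h post-dosing by RT-PCR with capillary electrophoresis, fitted bidirectionally to DMSO baseline.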
Sequence of Transcriptional activator Myb (Homo sapiens) (P10242 whole entry, looked up): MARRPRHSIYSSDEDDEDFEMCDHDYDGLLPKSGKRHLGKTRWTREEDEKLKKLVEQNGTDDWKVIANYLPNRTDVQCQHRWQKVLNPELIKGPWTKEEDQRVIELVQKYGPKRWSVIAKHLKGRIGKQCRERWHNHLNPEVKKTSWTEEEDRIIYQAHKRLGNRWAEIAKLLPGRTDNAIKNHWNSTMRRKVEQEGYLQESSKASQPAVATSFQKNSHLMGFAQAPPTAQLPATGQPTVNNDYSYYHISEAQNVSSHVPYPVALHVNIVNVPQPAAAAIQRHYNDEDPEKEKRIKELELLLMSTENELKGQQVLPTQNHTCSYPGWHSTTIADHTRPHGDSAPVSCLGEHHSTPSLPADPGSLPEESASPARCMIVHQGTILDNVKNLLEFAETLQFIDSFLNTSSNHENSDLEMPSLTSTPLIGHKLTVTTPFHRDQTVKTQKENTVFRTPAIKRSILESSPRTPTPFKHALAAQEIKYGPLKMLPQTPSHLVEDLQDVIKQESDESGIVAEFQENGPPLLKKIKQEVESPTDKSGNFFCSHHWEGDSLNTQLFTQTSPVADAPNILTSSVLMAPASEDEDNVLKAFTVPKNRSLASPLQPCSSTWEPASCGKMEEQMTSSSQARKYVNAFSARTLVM

Test [11] deals with Nuclear respiratory factor 1 (Homo sapiens) (UniProt Q16656). Description: ATG_NRF1_CIS: Attagene CIS-FACTORIAL HepG2 Assay for human Nuclear Respiratory Factor 1 (NRF1) Orphan Gene (AID 2282987; active = hit-call score of the fitted dose curve at least 0.9, where 1 is the maximum; inactive = score below 0.9). As to conditions: HepG2 NRF1 cis-element reporter, Attagene multiplex; actives raise or lower the signal. The procedure, abridged:
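Using DMSO as baseline, gain- or loss-of-signal was fitted for reporter mRNA levels in HepG2 cells transiently transfected with cis-regulated reporter units. Samples were taken 24 h after dosing and read by RT-PCR with capillary electrophoresis.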

The target of test [12] is Nuclear receptor subfamily 1 group I member 3 (Homo sapiens) (UniProt Q14994). Briefly: ATG_CAR_TRANS: Attagene TRANS-FACTORIAL HepG2 Assay for human Constitutive Androstane Receptor (CAR) (AID 2282969).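 Also: activators raise reporter mRNA above DMSO so AC50 marks induction.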 As to conditions: HepG2 Attagene TRANS-FACTORIAL CAR reporter. The procedure, abridged:
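HepG2 cells transiently transfected with multiplexed GAL4-UAS reporter units expressing chimeric NR-Gal4 proteins; compound exposure 24 h. Reporter mRNA measured by RT-PCR, 6-FAM labelling, HpaI digestion and capillary electrophoresis; gain-of-signal fitted against DMSO baseline.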

Test [13] can be described thus: ATG_M_19_TRANS: Attagene TRANS-FACTORIAL HepG2 Assay for M19 Transcription Factor (Internal Marker) (AID 2282974). As to conditions: HepG2 Attagene TRANS-FACTORIAL M19 internal marker reporter. The method, boiled down:
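Using RT-PCR and capillary electrophoresis, reporter mRNA from transiently transfected human HepG2 cells was quantified following 24 h exposure; activity was fitted in the positive direction against DMSO.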

Test [14] in a line: ATG_GAL4_TRANS: Attagene TRANS-FACTORIAL HepG2 Assay for GAL4 (Internal Marker) (AID 2282976). As to conditions: HepG2 Attagene TRANS GAL4 internal marker reporter. The method, boiled down:
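Liver HepG2 line bearing multiplexed GAL4-UAS reporter constructs; 24 h chemical treatment. Transcripts were quantified as fluorescent fragments on capillary electrophoresis after RT-PCR and HpaI cut, with activity fitted upward from DMSO.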

The target in test [15] is Glucocorticoid receptor (Homo sapiens) (UniProt P04150). Briefly: ATG_GR_TRANS: Attagene TRANS-FACTORIAL HepG2 Assay for human Glucocorticoid Receptor (GR) (AID 2282978).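 Also: activators score as hits since higher reporter transcript over DMSO is fitted.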 The conditions noted are these: HepG2 Attagene TRANS GR reporter, mRNA transcription. The method, boiled down: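 Exogenous NR-GAL4 fusion activity was assessed through induced GAL4-UAS reporter transcripts in transfected human HepG2 cells, quantified after 24 h by RT-PCR and fluorescent capillary electrophoresis with DMSO as baseline.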
Sequence of Glucocorticoid receptor (Homo sapiens) (P04150 whole entry, looked up, the tested form may be a part): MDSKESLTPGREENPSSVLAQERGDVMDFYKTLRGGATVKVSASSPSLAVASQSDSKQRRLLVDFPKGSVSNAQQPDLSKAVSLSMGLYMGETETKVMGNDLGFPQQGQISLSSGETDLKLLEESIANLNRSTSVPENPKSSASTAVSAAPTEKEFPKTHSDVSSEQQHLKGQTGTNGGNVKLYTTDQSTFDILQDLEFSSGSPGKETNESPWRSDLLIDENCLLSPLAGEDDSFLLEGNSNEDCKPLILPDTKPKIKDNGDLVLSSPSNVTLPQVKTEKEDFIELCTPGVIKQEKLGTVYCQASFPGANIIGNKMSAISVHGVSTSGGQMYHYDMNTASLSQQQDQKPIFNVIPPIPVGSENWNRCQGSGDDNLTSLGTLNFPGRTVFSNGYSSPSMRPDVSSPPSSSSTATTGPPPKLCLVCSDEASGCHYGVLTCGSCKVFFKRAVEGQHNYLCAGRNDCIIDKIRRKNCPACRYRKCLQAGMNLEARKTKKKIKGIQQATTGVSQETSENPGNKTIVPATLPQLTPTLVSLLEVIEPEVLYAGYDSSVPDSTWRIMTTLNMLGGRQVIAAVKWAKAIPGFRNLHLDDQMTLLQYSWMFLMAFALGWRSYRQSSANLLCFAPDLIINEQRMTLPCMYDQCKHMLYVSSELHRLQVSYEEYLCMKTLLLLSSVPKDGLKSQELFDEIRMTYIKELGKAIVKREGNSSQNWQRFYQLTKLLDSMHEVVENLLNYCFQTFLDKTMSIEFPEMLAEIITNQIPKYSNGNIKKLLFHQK

Test [16] deals with Bile acid receptor (Homo sapiens) (UniProt Q96RI1). Description: ATG_FXR_TRANS: Attagene TRANS-FACTORIAL HepG2 Assay for Farnesoid X Receptor (FXR) (AID 2282979).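 Also: hits raise reporter mRNA above DMSO so AC50 marks FXR activation.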 As to conditions: HepG2 Attagene TRANS FXR-GAL4 reporter transcription. The method, boiled down:
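After 24 h chemical treatment of transfected HepG2 cells, GAL4-UAS reporter transcripts driven by an exogenous FXR-GAL4 fusion were measured by RT-PCR and capillary electrophoresis. Increases over DMSO were fitted.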

Test [17] deals with Nuclear receptor subfamily 4 group A member 2 (Homo sapiens) (UniProt P43354). Description: ATG_NURR1_TRANS: Attagene TRANS-FACTORIAL HepG2 Assay for human Nuclear Receptor Related Protein 1 (NURR1) (AID 2282985). The conditions noted are these: HepG2 Attagene TRANS reporter, mRNA readout. The procedure, abridged:
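HepG2 cells transiently transfected with GAL4-UAS reporter units and chimeric NR-Gal4 constructs; chemical exposure 24 h. Reporter mRNA quantified by RT-PCR, fluorescent labelling and capillary electrophoresis; gain of signal fitted relative to DMSO baseline.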

Sequence of X-box-binding protein 1 (Homo sapiens) (P17861 whole entry, looked up, the tested form may be a part): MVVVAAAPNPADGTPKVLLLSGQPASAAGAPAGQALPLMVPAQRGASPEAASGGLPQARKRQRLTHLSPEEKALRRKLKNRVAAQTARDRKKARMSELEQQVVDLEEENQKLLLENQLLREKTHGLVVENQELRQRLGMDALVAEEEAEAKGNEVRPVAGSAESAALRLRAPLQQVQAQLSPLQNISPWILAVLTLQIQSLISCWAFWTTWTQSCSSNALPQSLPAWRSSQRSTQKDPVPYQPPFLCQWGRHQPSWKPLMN
Sequence of Hepatocyte nuclear factor 4-alpha (Homo sapiens) (P41235 whole entry, looked up, the tested form may be a part): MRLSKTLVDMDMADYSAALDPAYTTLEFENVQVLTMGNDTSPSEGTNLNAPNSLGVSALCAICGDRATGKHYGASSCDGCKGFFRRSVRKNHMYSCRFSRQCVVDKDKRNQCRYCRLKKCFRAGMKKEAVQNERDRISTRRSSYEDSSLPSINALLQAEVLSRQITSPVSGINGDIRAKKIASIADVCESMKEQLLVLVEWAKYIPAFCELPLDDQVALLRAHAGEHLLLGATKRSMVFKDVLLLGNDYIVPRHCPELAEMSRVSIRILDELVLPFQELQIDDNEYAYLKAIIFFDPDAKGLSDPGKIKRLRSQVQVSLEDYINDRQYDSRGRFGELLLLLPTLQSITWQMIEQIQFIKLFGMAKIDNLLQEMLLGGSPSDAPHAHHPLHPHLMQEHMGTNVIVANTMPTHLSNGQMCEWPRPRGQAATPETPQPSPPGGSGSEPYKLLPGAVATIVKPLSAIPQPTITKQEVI
Sequence of Nuclear respiratory factor 1 (Homo sapiens) (Q16656 whole entry, looked up): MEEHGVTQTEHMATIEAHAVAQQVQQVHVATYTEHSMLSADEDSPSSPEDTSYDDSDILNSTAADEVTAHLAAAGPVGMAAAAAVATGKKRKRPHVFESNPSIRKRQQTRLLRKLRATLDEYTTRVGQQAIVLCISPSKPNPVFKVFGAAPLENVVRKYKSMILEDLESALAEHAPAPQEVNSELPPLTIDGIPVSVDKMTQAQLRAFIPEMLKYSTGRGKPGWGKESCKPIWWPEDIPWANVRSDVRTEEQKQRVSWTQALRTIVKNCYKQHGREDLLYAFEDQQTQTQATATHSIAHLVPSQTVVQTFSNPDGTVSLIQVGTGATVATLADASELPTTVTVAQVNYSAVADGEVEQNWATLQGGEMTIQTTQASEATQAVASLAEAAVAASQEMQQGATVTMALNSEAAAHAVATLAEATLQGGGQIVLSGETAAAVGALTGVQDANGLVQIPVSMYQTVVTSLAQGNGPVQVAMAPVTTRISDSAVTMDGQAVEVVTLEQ
Sequence of Oxysterols receptor LXR-beta (Homo sapiens) (P55055 whole entry, looked up, the tested form may be a part): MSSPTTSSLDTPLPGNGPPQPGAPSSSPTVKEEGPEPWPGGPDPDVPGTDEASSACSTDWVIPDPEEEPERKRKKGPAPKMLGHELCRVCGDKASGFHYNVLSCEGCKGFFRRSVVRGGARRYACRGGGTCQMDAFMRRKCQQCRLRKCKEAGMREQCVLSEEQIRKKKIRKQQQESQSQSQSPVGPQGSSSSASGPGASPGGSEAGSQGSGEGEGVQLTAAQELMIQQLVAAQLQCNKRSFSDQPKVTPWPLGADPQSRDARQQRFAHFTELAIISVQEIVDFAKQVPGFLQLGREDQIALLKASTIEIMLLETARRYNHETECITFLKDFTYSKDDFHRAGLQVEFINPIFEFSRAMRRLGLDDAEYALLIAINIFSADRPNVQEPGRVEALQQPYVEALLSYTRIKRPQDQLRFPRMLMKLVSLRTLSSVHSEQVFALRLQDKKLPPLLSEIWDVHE
Sequence of Nuclear receptor subfamily 4 group A member 2 (Homo sapiens) (P43354 whole entry, looked up, the tested form may be a part): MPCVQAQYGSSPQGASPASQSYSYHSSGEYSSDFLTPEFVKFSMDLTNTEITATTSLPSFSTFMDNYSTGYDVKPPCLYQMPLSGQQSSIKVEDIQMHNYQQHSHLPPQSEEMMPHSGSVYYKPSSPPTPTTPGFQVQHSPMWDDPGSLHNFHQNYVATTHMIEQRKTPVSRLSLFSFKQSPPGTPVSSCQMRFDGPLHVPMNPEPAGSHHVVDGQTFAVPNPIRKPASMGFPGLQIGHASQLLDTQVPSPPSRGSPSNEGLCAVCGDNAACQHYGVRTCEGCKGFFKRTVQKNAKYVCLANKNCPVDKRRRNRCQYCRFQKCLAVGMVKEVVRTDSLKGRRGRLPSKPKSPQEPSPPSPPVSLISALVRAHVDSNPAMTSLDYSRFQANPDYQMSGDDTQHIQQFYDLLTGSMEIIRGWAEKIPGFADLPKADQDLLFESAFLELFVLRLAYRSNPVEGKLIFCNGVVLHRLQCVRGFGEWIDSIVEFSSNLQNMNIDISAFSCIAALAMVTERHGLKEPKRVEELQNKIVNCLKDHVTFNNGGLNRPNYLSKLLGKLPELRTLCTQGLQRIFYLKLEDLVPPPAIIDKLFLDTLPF
Sequence of Nuclear receptor subfamily 1 group I member 3 (Homo sapiens) (Q14994 whole entry, looked up, the tested form may be a part): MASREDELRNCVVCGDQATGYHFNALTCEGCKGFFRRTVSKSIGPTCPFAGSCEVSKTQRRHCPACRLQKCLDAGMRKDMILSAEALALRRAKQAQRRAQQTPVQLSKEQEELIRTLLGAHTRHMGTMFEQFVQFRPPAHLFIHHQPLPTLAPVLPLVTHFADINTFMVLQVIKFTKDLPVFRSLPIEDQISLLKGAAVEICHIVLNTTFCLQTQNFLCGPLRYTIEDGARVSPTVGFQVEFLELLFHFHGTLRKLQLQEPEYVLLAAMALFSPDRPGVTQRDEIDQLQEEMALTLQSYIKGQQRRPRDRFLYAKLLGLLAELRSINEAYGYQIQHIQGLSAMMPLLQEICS
Sequence of Bile acid receptor (Homo sapiens) (Q96RI1 whole entry, looked up, the tested form may be a part): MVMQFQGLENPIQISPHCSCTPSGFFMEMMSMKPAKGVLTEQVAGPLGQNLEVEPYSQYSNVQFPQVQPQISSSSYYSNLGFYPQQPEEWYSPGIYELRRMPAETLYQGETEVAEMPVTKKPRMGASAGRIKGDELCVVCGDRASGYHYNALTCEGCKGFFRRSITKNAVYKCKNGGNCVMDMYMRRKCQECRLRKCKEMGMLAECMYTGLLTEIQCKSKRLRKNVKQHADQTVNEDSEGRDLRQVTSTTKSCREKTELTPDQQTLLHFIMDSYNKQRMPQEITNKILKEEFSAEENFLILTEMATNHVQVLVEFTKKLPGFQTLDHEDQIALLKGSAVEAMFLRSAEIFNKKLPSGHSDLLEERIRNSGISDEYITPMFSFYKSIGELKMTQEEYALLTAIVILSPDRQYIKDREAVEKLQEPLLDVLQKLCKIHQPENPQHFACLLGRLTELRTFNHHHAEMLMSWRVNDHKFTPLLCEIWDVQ

With `CC(C)(C)c1ccc(-c2ccc(C(C)(C)C)cc2)cc1`, the result in [1], in test [2], in test [3], in test [4], in [5] and in [6] was inactive. Further, the result in test [7], in test [8], in test [9], in test [10] and in test [11] was inactive.
Consider `C=C[Si](OC(C)=O)(OC(C)=O)OC(C)=O`, for which the outcome in [1], in test [2], in test [12], in test [4], in test [13] and in test [14] was inactive. For the same compound, the result in test [5], in test [6], in test [9] and in test [10] was inactive.
The term AC50 denotes the concentration giving half of the maximal activity seen. Consider `COC(=O)C1=C(C)NC(C)=C(C(=O)OCC(C)C)C1c1ccccc1[N+](=O)[O-]` (stereo unspecified), for which the call in test [1], in [2], in test [12], in test [4], in [14] and in [15] was inactive. Also, the result in test [16], in [5], in test [7], in test [8], in test [9] and in test [17] was inactive. In test [10], the result was inactive. The AC50 in [11] was 15.4 µM (active).
As for `O=C(O)Cc1c(Cl)ccc(Cl)c1Cl`, the outcome in test [1], in test [2], in test [4], in test [13], in test [7] and in test [9] was inactive. In test [10], the compound was classed as inactive.
With `CC(=O)Oc1ccc(C)cc1`, the compound was called inactive in test [1], in test [2], in test [4], in test [13], in test [14] and in test [9]. Also, the outcome in test [17], in test [10] and in test [11] was inactive.
